# This is one part of a sample in which hits are shown more often than they occur.
# PRC2 inh – blocks human EZH2/PRC2 H3K27 methylation; Q15910; DELFIA TRF, 1 h; inhibition, % at 12.5 µM; 57,000 compounds, 0.35% hits;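 active = mean inhibition of replicates at least 50% and every single replicate also reaching 50%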;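 also: dimethyl H3K27 on biotinylated H3 21-44 peptide detected by antibody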
# Target sequence (Q15910 whole entry, looked up): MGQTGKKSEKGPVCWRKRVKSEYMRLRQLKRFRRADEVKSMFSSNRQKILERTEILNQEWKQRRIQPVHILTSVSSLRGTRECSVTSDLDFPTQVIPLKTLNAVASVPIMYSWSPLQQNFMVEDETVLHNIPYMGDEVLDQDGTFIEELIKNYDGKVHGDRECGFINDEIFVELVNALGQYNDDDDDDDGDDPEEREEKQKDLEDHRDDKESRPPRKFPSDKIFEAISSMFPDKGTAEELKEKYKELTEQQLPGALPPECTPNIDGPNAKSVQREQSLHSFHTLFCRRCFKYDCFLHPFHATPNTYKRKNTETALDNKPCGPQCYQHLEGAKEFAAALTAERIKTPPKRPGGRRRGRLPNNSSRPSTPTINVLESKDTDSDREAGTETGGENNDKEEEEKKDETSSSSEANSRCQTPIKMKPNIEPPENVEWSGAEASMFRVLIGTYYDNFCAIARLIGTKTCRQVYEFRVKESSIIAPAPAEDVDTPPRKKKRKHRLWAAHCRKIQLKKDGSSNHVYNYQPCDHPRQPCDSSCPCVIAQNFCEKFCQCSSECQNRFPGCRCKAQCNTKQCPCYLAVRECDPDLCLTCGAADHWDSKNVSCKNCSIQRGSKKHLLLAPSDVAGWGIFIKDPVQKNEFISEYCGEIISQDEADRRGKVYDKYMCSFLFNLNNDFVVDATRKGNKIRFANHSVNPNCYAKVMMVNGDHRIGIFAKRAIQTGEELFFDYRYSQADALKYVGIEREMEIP
# Hits are given with their value; 0 = inactive.
SMILES,PRC2 inh
CCOc1ccccc1-c1nc(SCC(=O)Nc2sc3c(c2C#N)CCCC3)n[nH]1,0
O=C(COc1ccc(Br)cc1)Nc1ccc2oc(-c3ccc(F)cc3)nc2c1,0
COc1ccc(-c2coc3c(OC)c(OC)cc(OC)c3c2=O)cc1,0
CC(C)(C)[S@@](=O)N1Cc2cc(C(=O)NCCc3ccncc3)nc(-c3cccc(-c4ccc(C#N)cc4)c3)c2[C@H]1CCO,50
COc1ccc(NC(=O)Nc2ccc3c(c2)C(=O)N([C@@H](C)CO)C[C@H](C)[C@H](CN(C)C(=O)Nc2ccc(F)cc2)O3)cc1,0
Cc1cc(Cl)ccc1OC(C)C(=O)Nc1ccc(C(=O)Nc2ccccc2C(=O)O)cc1 (centres undefined),60
COc1ccc(NC(=O)N[C@H]2CC[C@@H](CC(=O)NCc3ccccn3)O[C@H]2CO)cc1,0
CCCC(=O)Nc1ccc2nc(SCc3ccccc3C#N)sc2c1,0
COCC(=O)N(C)C[C@@H]1Oc2ncc(/C=C/c3ccccc3)cc2C(=O)N([C@@H](C)CO)C[C@@H]1C,0
CC(C)C#Cc1ccc2c(c1)O[C@@H](CN(C)C(=O)c1ccncc1)[C@@H](C)CN([C@H](C)CO)S2(=O)=O,0
C[C@H]1CN([C@@H](C)CO)C(=O)c2cc(C#Cc3ccccc3)cnc2O[C@H]1CN(C)C(=O)C1CC1,0
O=C(C[C@H]1C[C@@H]2c3cc(NC(=O)NC4CCCC4)ccc3O[C@@H]2[C@@H](CO)O1)NC1CCCCC1,0
CC(C)CC#Cc1ccc2c(c1)O[C@@H](CN(C)Cc1ccccc1)[C@@H](C)CN([C@H](C)CO)S2(=O)=O,0
Fc1ccccc1-c1nnc(SCc2ccc(Br)cc2)n1Cc1ccco1,79
O=C(C[C@@H]1CC[C@@H](NC(=O)C2CCC2)[C@@H](CO)O1)NCc1ccncc1,0
COc1ccccc1-c1c(C(F)(F)F)oc2cc(OCC(=O)OC(C)C)ccc2c1=O,0
CC(C)(C)OC(=O)NC1(/C=N/NC(=O)CCCCCC(=O)Nc2ccccc2O)CCCC1,0
CO[C@H](CN(C)C(=O)C1CC1)[C@@H](C)CN(C(=O)Nc1ccc(C(F)(F)F)cc1)[C@H](C)CO,0
CCOC(=O)c1c(C)n(C)c2ccc(OCC(N)=O)cc12,0
Cc1noc(C)c1S(=O)(=O)N(C)C[C@@H]1OCCCC[C@@H](C)Oc2ccc(N(C)C)cc2C(=O)N([C@@H](C)CO)C[C@H]1C,0
COC(=O)CCCCCCC(=O)N/N=C/c1ccc(Oc2ccccc2)cc1,0
C[C@H](CO)N1C[C@H](C)[C@H](CN(C)C(=O)Nc2cccc3ccccc23)Oc2ncc(Br)cc2C1=O,0
CCCC#Cc1cnc2c(c1)C(=O)N([C@H](C)CO)C[C@H](C)[C@H](CN(C)C(=O)CN1CCOCC1)O2,94.8
C[C@@H]1CC[C@]2(C)[C@H](CC[C@@H](O)[C@]2(C)O)[C@@]1(C)CC/C(=C/CO)CO,87
C/C=C1/[C@H](O[C@@H]2O[C@H](CO)[C@@H](O)[C@H](O)[C@H]2O)OC=C(C(=O)OC)[C@H]1CC(=O)OCCc1ccc(OC(=O)C[C@@H]2C(C(=O)OC)=CO[C@@H](O[C@@H]3O[C@H](CO)[C@@H](O)[C@H](O)[C@H]3O)/C2=C/C)cc1,60.8
SMILES,PRC2 inh
CC(C(=O)Nc1sc2c(c1C#N)CCC2)n1cc([N+](=O)[O-])cn1 (centres undefined),0
C[C@@H]1O[C@@H](OC[C@H]2O[C@@H](Oc3ccc(O)cc3)[C@H](O)[C@@H](OC(=O)c3ccc(O)cc3)[C@@H]2O)[C@H](O)[C@H](O)[C@H]1O,0
CC(C)(c1ccc(NS(=O)(=O)C(F)(F)F)cc1)c1ccc(C(C)(C)c2cccc(NS(=O)(=O)C(F)(F)F)c2)cc1,52
O=C(C[C@@H]1C=C[C@@H](NC(=O)Nc2cc(F)ccc2F)[C@@H](CO)O1)NCc1ccncn1,0
CO[C@H]1CN(C)C(=O)c2ccc(NC(=O)NC(C)C)cc2OC[C@@H](C)N(C(=O)C2CCC2)C[C@H]1C,0
CCC(=O)N[C@H]1C=C[C@@H](CC(=O)NCc2ccccc2OC)O[C@H]1CO,0
O=C1O[C@H](c2ccccc2)[C@H](c2ccccc2)N2[C@H]1[C@@H](C(=O)N1CCN(c3ncccn3)CC1)[C@]1(C(=O)Nc3ccc(C#CC4(O)CCCCCC4)cc31)[C@H]2c1ccc(O)cc1,0
COC(=O)c1ccccc1NC(=O)c1ccc(NC(=O)C(C)Oc2ccccc2)cc1 (centres undefined),0
C[C@H]1CN([C@@H](C)CO)S(=O)(=O)c2ccc(C3=CCCC3)cc2O[C@@H]1CN(C)C(=O)CC1CC1,0
COc1cc2c(cc1NC(=O)c1nc3ncccn3n1)oc1ccccc12,0
CC(C)NC(=O)Nc1ccc2c(c1)C(=O)N([C@@H](C)CO)C[C@@H](C)[C@H](CN(C)S(=O)(=O)c1ccc(F)cc1)O2,0
O=C(CCc1ccc(O)cc1)c1c(O)c([C@@H]2O[C@H](CO)[C@@H](O)[C@H](O)[C@H]2O)c(O)c([C@@H]2O[C@H](CO)[C@@H](O)[C@H](O)[C@H]2O)c1O,0
O=C(O)c1cccc(CSc2n[nH]c(-c3ccc(Cl)cc3)n2)c1,0
C[C@H]1CN([C@@H](C)CO)S(=O)(=O)c2ccc(C3=CCCCC3)cc2O[C@H]1CN(C)Cc1ccccc1,56.2
COC(=O)c1ccccc1NC(=O)CNC(=O)c1ccccc1,0

# Screens: PubChem, Broad Institute
